Most compounds without a hit are left out; they make up all but 8% or so of the library.
HT1080-NT tox – kills 2HG-producing HT-1080-NT fibrosarcoma cells. 1.6% of 360,000 active. Potency, µM (series often up to 46.1 µM), for the others: top-dose activity, negative = less viability, actives largely listed as cytotoxic. AID 686970. HT-1080-NT fibrosarcoma viability, CellTiter-Glo ATP luminescence, 48 h;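 note: NT is the 2HG producing partner of a matched IDH1 knockdown line; 0% = DMSO-treated cells and -100% = media-only wells without cells; nearly all actives have a fitted effect of over 55% in size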
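HT-1080-NT; 750 cells/well; 5% FBS RPMI; 48 h compound, 37 degrees C; CellTiter-Glo luminescence; curve fitting and curve-class assignment.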
KB-3-1 cytotox – kills parental KB-3-1 adenocarcinoma cells | 1.4% of 400,000 active | Potency, µM (series often up to 46.1 µM), hits mostly cytotoxic | KB-3-1 viability, CellTiter-Glo ATP luminescence, 72 h; note: % is set by controls: 0 for no effect and ±100 for the full control effect; nearly all actives have a fitted effect of over 60% in size
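Parental KB-3-1 adenocarcinoma cells in phenol-red-free DMEM with 10% FBS were pin-treated with compounds at several concentrations, incubated 72 h at 37 °C, and viability read by CellTiter-Glo luminescence; concentration-effect curves were fitted after normalization.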
HT1080 IDH1KD tx – HT-1080 IDH1 knockdown cell toxicity (counter line) | 2% of 360,000 active | HT-1080 IDH1 knockdown viability, ATP luminescence, 48 h | AID 686971 | Potency, µM (top dose mostly 46.1 µM), without a hit: at the highest dose activity, negative = toxicity, hits mostly cytotoxic;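 note: 0% = DMSO wells and -100% = cell-free medium wells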
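Cytotoxicity counter-line: IDH1KD HT-1080, 48 h, CellTiter-Glo. Curves classed by r2, magnitude and activity.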
MCF10A rerep – inducers of DNA re-replication in MCF 10A breast cells; MCF 10A DNA re-replication, Hoechst nuclear intensity, 48 h; 2.9% of 350,000 active; Potency, µM (top dose mostly 46.1 µM), inactives show at the top dose activity, positive = re-replication, hits mostly activators; note: % of control where 0% means no effect; nearly all actives have a fitted effect of over 50% in size
SW480 rerep – DNA re-replication induction in SW480 cells | SW480 DNA re-replication, Hoechst DNA content imaging, 48 h | Potency, µM (titrated, usually from 46.1 µM), without a hit: top-dose re-replication activation, usual class: activators | 1.8% of 340,000 active; note: % of control where 0% means no effect; nearly all actives have a fitted effect of over 55% in size
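DNA re-replication was detected as more nuclei of elevated Hoechst intensity after 48 hr exposure to compound (23 nL pinned per well of 250 cells).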
KB-V1 cytotox – KB-V1 MDR subline cytotoxicity; KB-V1 MDR cells viability, CellTiter-Glo, 72 h; 3.4% of 400,000 active; Potency, µM (top dose mostly 46.1 µM), most hits filed as cytotoxic; AID 1347076; note: % is set by controls: 0 for no effect and ±100 for the full control effect; nearly all actives have a fitted effect of over 60% in size
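Drug-selected KB-V1 cells, grown in DMEM lacking phenol red with 10% FBS, receive compound titrations; after three days at 37 degrees C, surviving cell ATP is quantified by CellTiter-Glo luminescence and responses normalized and curve-fitted.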
The depositor's hits bear a star; i = inactive; ? = inconclusive; nt = not tested or not shown; [ ] = dose if it differs, or a comment. Calls come from the whole dose curve; as a rule, active = well fitted curve in the direction sought with a large enough effect; inconclusive = small, poorly fitted or top-dose-only effect, or another doubt; inactive = no such curve, though single readings can be large; an effect the other way counts as inactive or inconclusive. Potency is the fitted concentration of half-maximal effect.

SMILES	HT1080-NT tox	KB-3-1 cytotox	HT1080 IDH1KD tx	MCF10A rerep	SW480 rerep	KB-V1 cytotox
COc1ccc(OC)c(-n2c(SCC(=O)Nc3cccc(S(N)(=O)=O)c3)nc3ccccc3c2=O)c1	-17.1%	i	-0.2%	-4.2%	-10.8%	i
COc1ccc(C(=O)NC2CCSC2=O)cc1 (centres undefined)	15.4%	?	11.3%	?	?	i
COC(=O)c1ccc(N2CCCCC2)c(NS(=O)(=O)c2ccc(C)cc2)c1	-8.6%	i	1.5%	-4.1%	-1.3%	?
CC1CCN(S(=O)(=O)c2ccc(NC(=O)Cn3nnc(-c4ccccc4)n3)cc2)CC1	?	?	?	?	10.0%	14.6µM*
CC(=O)N1CCN(c2ccc(NC(=O)c3ccccc3Cl)cc2)CC1	20.5%	i	11.4%	3.3%	7.2%	i
COc1ccccc1N1C(=O)N(C(C)=O)C2C1Nc1ccccc1N2C (centres undefined)	15.8µM*	i	-27.9%[9.24 µM]	-1.6%	-3.4%	i
O=C(Nc1ccccc1N1CCOCC1)c1ccccc1NS(=O)(=O)c1ccc(F)c(F)c1	18.4µM*	?	?	?	8.9%[9.22 µM]	?
C[C@H](NC(=O)/C=C/[C@H]1O[C@@H](n2ccc(=O)[nH]c2=O)[C@H](O)[C@@H]1O)C(=O)O	14.0%	i	26.4%	nt	nt	i
CC(=O)Nc1ccc(S(=O)(=O)Nc2cccc(-c3csc(C)n3)c2)cc1	-26.8%	i	?	-1.3%	17.7%	i
Cc1nnc2sc(-c3cccc4ccccc34)nn12	8.3%	7.31µM*	5.0%	-188.2%[0.0737 µM]	-2.9%	5.17µM*
CCOc1cc(NC(=O)CC(C)C)c(OCC)cc1NC(=O)CCn1nnc2ccccc21	-0.7%	?	-0.5%	-1.7%	-1.7%	4.11µM*
CC[C@]12CCCN3CCc4c(n(c5ccccc45)C(=O)C1)[C@@H]32	?	?	14.3%	?	13µM*	4.11µM*
O=C(CNC(=O)c1ccccc1F)NCCN1C(=O)S/C(=C\c2ccccc2Cl)C1=O	0.2%	i	3.5%	4.3%	-5.1%	?
CC(=O)Nc1ccc(C(=O)Nc2ccc(S(=O)(=O)Nc3nccc(C)n3)cc2)cc1	7.4%	i	2.8%	-2.7%	?	?
CCOC(=O)c1ccc(N2C(=O)c3n[nH]c(C)c3C2c2ccc(OCC)cc2)cc1 (centres undefined)	nt	23.1µM*	nt	nt	nt	?
CCOC(=O)c1cnn2c(C(F)(F)F)cc(-c3ccco3)nc12	-1.3%	i	0.1%	-0.3%	16.2%	i
O=[N+]([O-])c1ccc(NC(=S)NCCc2ccc(Cl)cc2)cc1	?	?	?	?	10.8%	16.4µM*
CC(C)(C)OC(=O)N[C@@H](Cc1ccccc1)c1nnc(SCC(=O)c2ccc(Cl)cc2)o1	?	i	?	?	?	16.4µM*
Cc1ccc(S(=O)(=O)N2CCN(C(=O)COC(=O)C3CCC3)CC2)cc1	-3.3%	i	15.1%	-0.8%	6.51µM*	i
Cc1ccc(NC(=O)COC(=O)CCC2CCCC2)c(Br)c1	1.9%	i	3.1%	-3.1%	3.9%	i
CC(C)C[C@@H](NC(=O)[C@@H](Cc1ccccc1)NC(=O)c1cnccn1)B(O)O	nt	nt	nt	57.3%	0.0042µM*	nt
COc1ccc(-c2[nH]c(-c3ccc(C)cc3)nc2SCC(=O)Nc2nccs2)cc1	?	?	?	?	nt	23.1µM*
Cc1cc(C)cc(C(=O)NCC(=O)OCC(=O)NC2CCCc3ccccc32)c1 (centres undefined)	-1.4%	i	-4.3%	-3.6%	2.2%	i

Compound activity as filed in PubChem BioAssay.
